Values without a mark were called inactive. For some of these results: Entries with a potency or affinity are not part of this list. Activity calls are given as the source filed them. Unless noted, no rule for the calls is given here.

Experiment [1] is described as follows: antimalarial activity against Dd2 strain (AID 2302;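 active = growth inhibition above 50% at the single 2 µM test dose, taken to imply half-maximal potency below 2 µM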;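 also: 0% = DMSO untreated growth and 100% = chloroquine plus artemisinin killed control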). Particulars: P. falciparum Dd2 in RBCs, LDH growth readout, 72 h; at 2 µM; stronger effect = higher value.
Experiment [2] is described as follows: human hepatoma cell viability loss – ATP luminescence, cytotoxicity control for P. falciparum antimalarial project, primary screen (AID 2303;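 active = inhibition above 50%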;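 also: 0% = DMSO wells and 100% = digitonin-killed cells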). Particulars: HepG2 viability, 24-48 h, at 10 µM, stronger effect = higher value.
Experiment [3] concerns the target L-lactate dehydrogenase (Plasmodium falciparum (isolate CDC / Honduras)) (UniProt Q27743). In words: PfLDH activity inhibition – cell lysate, 3D7 strain, counter-screen for P. falciparum growth inhibition project (AID 2304).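 Also: 0% = vehicle and 100% = reference inhibitor.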 Particulars: P. falciparum 3D7 crude extract, LDH APAD/NBT absorbance; at 2 µM; stronger effect = higher value.
Experiment [4] in a line: inhibition of 3D7 malaria parasite growth – strain 3D7 (AID 2306).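 Also: 0% = DMSO wells and 100% = chloroquine plus artemisinin control wells.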 The settings on record: P. falciparum 3D7 erythrocytic growth, LDH absorbance, 72 h; at 2 µM; stronger effect = higher value.
Experiment [5] deals with Calcium-dependent protein kinase 1 (Plasmodium falciparum (isolate 3D7)) (UniProt P62344). Kind of experiment: PfCDPK1 kinase inhibitors, biochemical, TCAMS library (AID 1159585; cut-off not given, nearly all actives have IC50 up to about 0.98 µM;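 also: inhibitors leave more ATP so luminescence rises with inhibition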). The settings on record: recombinant PfCDPK1, Kinase-Glo ATP depletion luminescence.
Experiment [6] deals with Plasmodium falciparum protein kinase 6 (PK6, PF3D7_1337100) (UniProt Q8IDW1). Kind of experiment: PfPK6 kinase inhibitors, biochemical, TCAMS library (AID 1159586). Particulars: recombinant PfPK6, Kinase-Glo ATP depletion luminescence.
Experiment [7] has as its target Protein kinase 7 (PK7), Plasmodium falciparum 3D7 (PF3D7_0213400) (UniProt Q7YTF7). In words: inhibition of Plasmodium PK7 catalytic activity – biochemical, TCAMS antimalarial set, Kinase-Glo luminescence (AID 1159587). Particulars: recombinant PfPK7, Kinase-Glo ATP depletion luminescence.
The target of experiment [8] is Calcium-dependent protein kinase 4 (Plasmodium falciparum (isolate 3D7)) (UniProt Q8IBS5). Kind of experiment: PfCDPK4 kinase inhibitors, biochemical, TCAMS library (AID 1159588; cut-off not given, nearly all actives have IC50 up to about 0.91 µM). The settings on record: recombinant PfCDPK4, Kinase-Glo ATP depletion luminescence.
Chain of Calcium-dependent protein kinase 4 (Plasmodium falciparum (isolate 3D7)) (Q8IBS5 whole entry, looked up): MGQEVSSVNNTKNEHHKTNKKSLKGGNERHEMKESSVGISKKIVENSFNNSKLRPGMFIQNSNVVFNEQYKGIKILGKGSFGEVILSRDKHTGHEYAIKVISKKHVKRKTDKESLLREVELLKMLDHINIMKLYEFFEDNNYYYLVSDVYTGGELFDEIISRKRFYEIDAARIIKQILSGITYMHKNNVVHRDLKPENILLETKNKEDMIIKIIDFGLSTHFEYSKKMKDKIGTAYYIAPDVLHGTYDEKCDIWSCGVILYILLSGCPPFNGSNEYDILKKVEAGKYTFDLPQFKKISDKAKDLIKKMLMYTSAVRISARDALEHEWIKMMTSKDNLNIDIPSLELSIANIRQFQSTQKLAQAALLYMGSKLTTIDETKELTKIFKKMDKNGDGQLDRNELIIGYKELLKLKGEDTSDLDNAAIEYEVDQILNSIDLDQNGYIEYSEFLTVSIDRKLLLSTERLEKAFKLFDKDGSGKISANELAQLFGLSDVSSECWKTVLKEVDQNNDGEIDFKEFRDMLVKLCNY

Chain of Calcium-dependent protein kinase 1 (Plasmodium falciparum (isolate 3D7)) (P62344 whole entry, looked up): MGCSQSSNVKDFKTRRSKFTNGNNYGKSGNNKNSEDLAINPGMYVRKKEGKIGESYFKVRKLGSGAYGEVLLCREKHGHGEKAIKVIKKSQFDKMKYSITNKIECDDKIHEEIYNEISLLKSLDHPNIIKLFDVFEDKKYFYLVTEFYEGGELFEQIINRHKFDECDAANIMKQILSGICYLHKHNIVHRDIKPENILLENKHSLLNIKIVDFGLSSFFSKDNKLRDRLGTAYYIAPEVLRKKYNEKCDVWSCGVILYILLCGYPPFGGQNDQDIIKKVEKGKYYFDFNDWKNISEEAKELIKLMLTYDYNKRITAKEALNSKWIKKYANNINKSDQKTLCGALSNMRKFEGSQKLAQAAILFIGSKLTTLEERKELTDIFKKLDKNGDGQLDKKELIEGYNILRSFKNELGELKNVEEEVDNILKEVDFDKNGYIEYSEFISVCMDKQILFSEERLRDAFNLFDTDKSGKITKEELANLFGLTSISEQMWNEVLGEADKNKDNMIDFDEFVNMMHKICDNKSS
Chain of L-lactate dehydrogenase (Plasmodium falciparum (isolate CDC / Honduras)) (Q27743 whole entry, looked up): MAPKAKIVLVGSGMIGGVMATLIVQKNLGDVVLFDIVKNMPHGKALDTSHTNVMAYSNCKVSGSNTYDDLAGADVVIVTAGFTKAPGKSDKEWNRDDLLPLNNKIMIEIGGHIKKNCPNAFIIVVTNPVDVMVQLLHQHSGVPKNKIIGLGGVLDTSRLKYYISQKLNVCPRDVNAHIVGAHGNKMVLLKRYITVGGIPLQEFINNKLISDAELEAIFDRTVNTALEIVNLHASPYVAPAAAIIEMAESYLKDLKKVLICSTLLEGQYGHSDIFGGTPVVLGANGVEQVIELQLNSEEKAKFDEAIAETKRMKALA
Chain of Plasmodium falciparum protein kinase 6 (PK6, PF3D7_1337100) (Q8IDW1 1-305): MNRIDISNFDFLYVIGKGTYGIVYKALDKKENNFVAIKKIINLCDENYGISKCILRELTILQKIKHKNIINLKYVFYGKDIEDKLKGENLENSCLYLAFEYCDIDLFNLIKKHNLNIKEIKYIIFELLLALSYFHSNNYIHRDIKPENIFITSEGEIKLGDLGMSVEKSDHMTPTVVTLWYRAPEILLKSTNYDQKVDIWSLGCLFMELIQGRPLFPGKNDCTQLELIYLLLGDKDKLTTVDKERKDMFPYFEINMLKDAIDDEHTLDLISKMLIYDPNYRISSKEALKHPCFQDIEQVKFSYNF
Chain of Protein kinase 7 (PK7), Plasmodium falciparum 3D7 (PF3D7_0213400) (Q7YTF7 1-343): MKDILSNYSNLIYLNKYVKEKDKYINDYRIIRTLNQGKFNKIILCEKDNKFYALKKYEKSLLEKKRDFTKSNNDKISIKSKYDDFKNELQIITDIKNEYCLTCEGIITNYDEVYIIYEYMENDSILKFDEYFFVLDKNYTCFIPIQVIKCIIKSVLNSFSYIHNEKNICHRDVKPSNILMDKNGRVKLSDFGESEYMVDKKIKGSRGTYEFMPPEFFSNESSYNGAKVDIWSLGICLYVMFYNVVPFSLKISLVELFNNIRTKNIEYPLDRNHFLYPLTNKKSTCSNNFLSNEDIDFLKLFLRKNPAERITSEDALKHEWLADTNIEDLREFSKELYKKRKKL

`COc1ccc(C(=O)NCc2ccc(N)nc2C)cc1Nc1ncc(-c2cccc(N(C)C)c2)cn1`: the values for the growth inhibition in experiment [1] and in experiment [4] were 68% (active) and 89% (active), respectively. Also, the inhibition is 9% in experiment [2] and -1% in experiment [3]. Moreover, the result in experiment [5], in experiment [6], in experiment [7] and in experiment [8] was inactive.

As for `CCN(CCC1(c2ccc(Cl)c(Cl)c2)CN(C(=O)c2cc(OC)c(OC)c(OC)c2)CCO1)[C@@H]1C[C@@H]2c3ccccc3C[C@@H]21` (stereo not given in full), the growth inhibition was 65% (active) in experiment [1] and 80% (active) in experiment [4]. The inhibition in experiment [2] is 26%; in experiment [3], -4%. The outcome in experiment [5], in experiment [6], in experiment [7] and in experiment [8] was inactive.

For `Cn1nc(C(F)(F)F)c(-c2ccc(F)cc2)c1NC(=O)Nc1ccc(F)cc1`, the growth inhibition in experiment [1] is 99% (active); in experiment [4], 100% (active). The inhibition was 5% in experiment [2] and -2% in experiment [3]. Moreover, the outcome in experiment [5], in experiment [6], in experiment [7] and in experiment [8] was inactive.

On to `C(=C(c1cccs1)c1cccs1)c1ccc(CNC2CCN(Cc3ccccc3)CC2)cc1`, for which the growth inhibition in experiment [1] was 21%; in experiment [4], 98% (active). Moreover, the values for the inhibition in experiment [2] and in experiment [3] were 40% and 4%, respectively. The outcome in experiment [5], in experiment [6], in experiment [7] and in experiment [8] was inactive.

Regarding `CCCc1cn2c3c(cc(C(=O)N[C@@H](Cc4ccccc4)[C@H](O)CNC4CCOCC4)cc13)N(CC)S(=O)(=O)CC2`, the growth inhibition in experiment [1] was 98% (active); in experiment [4] it was 97% (active). Moreover, the results for the inhibition in experiment [2] and in experiment [3] were 2% and -2%, respectively. Besides, the outcome in experiment [5], in experiment [6], in experiment [7] and in experiment [8] was inactive.

On to `Oc1ccc(Cc2ccccc2)cc1CNC1CCCCC1`, for which the growth inhibition in experiment [1] was 98% (active); in experiment [4] it was 96% (active). In addition, the inhibition in experiment [2] was 30%; in experiment [3] it was -1%. Also, the result in experiment [5], in experiment [6], in experiment [7] and in experiment [8] was inactive.

Regarding `COc1ccc(NC(=O)/C=C/c2cc(F)cc(C(F)(F)F)c2)cc1OCCN(C(C)C)C(C)C`, the growth inhibition in experiment [1] is 21%; in experiment [4] it was 97% (active). Besides, the results for the inhibition in experiment [2] and in experiment [3] were 18% and -3%, respectively. Besides, the outcome in experiment [5], in experiment [6], in experiment [7] and in experiment [8] was inactive.

Regarding `Cc1cc(NC(=O)c2cccs2)ccc1OC1CCN(Cc2ccc(F)cc2)C1` (stereo not given), the growth inhibition is 92% (active) in experiment [1] and 95% (active) in experiment [4]. In addition, the inhibition in experiment [2] and in experiment [3] was 0% in each case. Besides, the outcome in experiment [5], in experiment [6], in experiment [7] and in experiment [8] was inactive.

As to `C=CCOc1ccc(C2C(C(=O)OC)=C(C)NC3=C2C(=O)c2ccccc23)cc1OC` (stereo not given), the figures for the growth inhibition in experiment [1] and in experiment [4] were 65% (active) and 82% (active), respectively. Also, the inhibition in experiment [2] was -4%; in experiment [3] it was -8%. Moreover, the outcome in experiment [5], in experiment [6], in experiment [7] and in experiment [8] was inactive.

For the compound `COc1cc(CCN=C(N)/C=C/c2ccc(Cl)cc2)ccc1Cl`, the growth inhibition in experiment [1] was 16%; in experiment [4], 100% (active). In addition, the inhibition is 68% (active) in experiment [2] and 3% in experiment [3]. Moreover, the result in experiment [5], in experiment [6], in experiment [7] and in experiment [8] was inactive.

In the case of `CCN(CC)S(=O)(=O)c1ccc(Cl)c(C(=O)Nc2ccc3nc(C)sc3c2)c1`, the growth inhibition in experiment [1] is 94% (active); in experiment [4], 96% (active). Also, the inhibition is 9% in experiment [2] and -4% in experiment [3]. Also, the result in experiment [5], in experiment [6], in experiment [7] and in experiment [8] was inactive.

With `Cc1cnc(-c2ccc(NC(=O)c3coc4ccc(N5C[C@@H](C)N(C)[C@@H](C)C5)cc34)cc2)o1`, the growth inhibition was 39% in experiment [1] and 96% (active) in experiment [4]. The inhibition was 18% in experiment [2] and 1% in experiment [3]. Further, the outcome in experiment [5], in experiment [6], in experiment [7] and in experiment [8] was inactive.

Turning to `CCCCCCn1c2c(c(=N)c3c1CCC3)CCCC2`, the growth inhibition in experiment [1] is 76% (active); in experiment [4], 99% (active). Further, the inhibition in experiment [2] is 31%; in experiment [3] it was 4%. In addition, the outcome in experiment [5], in experiment [6], in experiment [7] and in experiment [8] was inactive.

Turning to `Cc1ccccc1C1CCN(C2CCC(NC(=O)c3ccc(-c4cccc(C(F)(F)F)c4)o3)CC2)CC1` (stereo not given), the growth inhibition in experiment [1] was 101% (active); in experiment [4], 99% (active). Further, the inhibition was 56% (active) in experiment [2] and -2% in experiment [3]. Further, the outcome in experiment [5], in experiment [6], in experiment [7] and in experiment [8] was inactive.

As for `Cc1cccc2[nH]c(-c3cccc(-c4cccc(CNCC5CCCO5)c4)c3)nc12` (stereo not given), the growth inhibition in experiment [1] is 99% (active); in experiment [4] it was 101% (active). In addition, the inhibition in experiment [2] is 26%; in experiment [3], -3%. For the same compound, the result in experiment [5], in experiment [6], in experiment [7] and in experiment [8] was inactive.

Consider `CCC(CSC1CCCCC1)N(C)CCN(C)C(CC)CSC1CCCCC1` (stereo not given), for which the growth inhibition in experiment [1] and in experiment [4] was 98% (active) each time. For the same compound, the inhibition in experiment [2] was 84% (active); in experiment [3], -4%. Besides, the outcome in experiment [5], in experiment [6], in experiment [7] and in experiment [8] was inactive.

Consider `CC(O)C1CCCCN1C(=O)c1ccc(-c2cccc(-c3nc4ccc(F)cc4[nH]3)c2)cc1` (stereo not given), for which the growth inhibition in experiment [1] is 97% (active); in experiment [4], 100% (active). Further, the values for the inhibition in experiment [2] and in experiment [3] were 30% and -6%, respectively. Also, the outcome in experiment [5], in experiment [6], in experiment [7] and in experiment [8] was inactive.

`c1csc(-c2ccc3c(c2)CC(NCc2c[nH]c4cnccc24)C3)c1` (stereo not given): the growth inhibition was 34% in experiment [1] and 100% (active) in experiment [4]. The inhibition in experiment [2] is 9%; in experiment [3], -1%. In addition, the outcome in experiment [5], in experiment [6], in experiment [7] and in experiment [8] was inactive.

Turning to `Cc1cccc2[nH]c(-c3cccc(-c4cccc(NC(=O)NCc5ccccc5)c4)c3)nc12`, the growth inhibition in experiment [1] is 27%; in experiment [4], 94% (active). Moreover, the inhibition in experiment [2] was 12%; in experiment [3], 5%. Besides, the outcome in experiment [5], in experiment [6], in experiment [7] and in experiment [8] was inactive.

Take `O=C1CCCC1Sc1nc2ccccc2c(=O)n1-c1ccc(Cl)c(Cl)c1` (stereo not given): the values for the growth inhibition in experiment [1] and in experiment [4] were 42% and 97% (active), respectively. Besides, the inhibition in experiment [2] was 10%; in experiment [3] it was 0%. The result in experiment [5], in experiment [6], in experiment [7] and in experiment [8] was inactive.
